Measured values taken from ChEMBL document CHEMBL3988442, “University of Dundee, Small-Polar-MMV Screening Library” (2021).
The whole screen tested about 48,000 compounds, of which about 13,000 (27%) showed an effect of 50% or more. The list shows a part of the results.

test system: Wolbachia pipientis; assay: Anti-Wolbachia Cell-Based Screen; format: functional; parameters: scale not given: in the data most compounds retested in dose-response had high values; settings: 5 µM

SMILES | Percent Effect
O=c1ccc(-n2ccnc2)nn1CCNS(=O)(=O)c1ccc(F)c(Cl)c1 | 15.65%
O=C(O)C(F)(F)F.c1ccc(CN2Cc3nccn3CC(Cn3cccn3)C2)nc1 (stereo unspecified) | 97.11%
O=C(O)C(c1ccc(O)cc1)N1CCC(N2CCSCC2)CC1 (stereo unspecified) | 107.3%
COC(=O)C(C)Sc1nnnn1C1CCOCC1 (stereo unspecified) | -41.77%
N#Cc1cc(S(N)(=O)=O)ccc1NC1CCc2cc(Cl)ccc21 (stereo unspecified) | -7.649%
Cc1cccnc1CN1CCN(C[C@]2(O)CCCN3CCCC[C@@H]32)CC1 | 4.951%
Cc1ccc(-n2ncc(C(=O)NC3CC(C)(C)NC(C)(C)C3)c2N)cc1 | 174.2%
Cn1c(-c2ccc(F)cc2)cn2cc(C(=O)N3CC[C@@H](O)C3)nc2c1=O | 4.586%
Cc1cc2c(cc1Cl)C=CC1(CCN(CC(=O)N3CCCC3)CC1)O2 | 122.5%
CN(C(=O)c1ccc(Cl)c(S(C)(=O)=O)c1)c1ccccc1 | -9.214%
CC(C)Cn1ccnc1CNC(=O)NC(C)c1nccs1 (stereo unspecified) | -12.96%
CCOC(=O)CCNC(=O)N1CCCC(CNC(=O)c2cccs2)C1 (stereo unspecified) | -0.8406%
Cc1ccccc1N1CC(C)N(C(=O)CCn2cccn2)CC1=O (stereo unspecified) | 17.53%
O=C(CN1CCOc2ccc(Cl)cc21)NCCCn1cccn1 | -8.926%
CCOC(=O)CCC(=O)N1CCC(CSCc2ccco2)CC1 | -5.481%
COCCN(C)CCN1CC2(CCN(C3CCCNC3)CC2)OC1=O (stereo unspecified) | -6.573%
CCC(CNC(=O)Cn1ccnc1)Oc1cccc(F)c1 (stereo unspecified) | 0.7752%
Cc1noc(-c2cnc(NC(C)C)nc2-c2ccco2)c1C | 118.1%
CCS(=O)(=O)N1CCCC(c2nccn2Cc2cccnc2)C1 (stereo unspecified) | -2.411%
Cc1nc(CN2CCN(C(=O)CCc3cccc(Cl)c3)CC2)no1 | 2.234%
CC(C)c1cc(C(=O)NCC(O)C2CCOCC2)nn1C(C)(C)C (stereo unspecified) | -4.207%
CCCS(=O)(=O)N1CC[C@@H]2[C@@H]1CC(=O)N2Cc1csc(C)n1 | 71.41%
CCc1nc(CC(=O)Nc2cnn(CC3CCCO3)c2)cs1 (stereo unspecified) | -8.649%
CC(C)n1ccc2c(NC(=O)c3n[nH]c4c3CCC4)cccc21 | 99.33%
COCC(=O)N1CCCC1c1ccnc(Nc2cnccn2)n1 (stereo unspecified) | -7.486%
OC1(CNc2ccc(Br)cn2)CCOCC1 | 9.923%

SMILES | Percent Effect
Cc1cn(CC(=O)NC2CCN(CC3CC3)CC2)c2ccccc12 | -11.31%
CCOCc1cncc2c1CCN(C(=O)c1cccc(C#N)c1)C2 | 8.725%
CCC(=O)N1CCN(C(=O)Nc2ccccc2-c2cccs2)CC1 | -6.486%
CN(CC(F)(F)F)C(=O)C1CSCN1C(=O)OC(C)(C)C (stereo unspecified) | 6.249%
Cc1nc(C)n(CC2CCCCN2c2ccnc(-c3ccccc3)n2)n1 (stereo unspecified) | -2.922%
CSc1ccc(C(CC(=O)O)NC(=O)c2cc(C)on2)cc1 (stereo unspecified) | 6.189%
CCC(Nc1nc(C)nc2onc(C)c12)c1nc(C)c(C)s1 (stereo unspecified) | 99.23%
COc1ccccc1CN1CC[C@]2(C[C@H](OC)CO2)C1.O=C(O)C(F)(F)F | 9.484%
Cc1noc(C)c1CC(=O)NCC(CC(C)C)N1CCOCC1 (stereo unspecified) | -1.173%
Cn1cccc1-c1cc(C(=O)NCCc2nnc(N)s2)[nH]n1 | -4.601%
O=C1CO[C@H]2CN(Cc3ccc(C(F)(F)F)cc3)C[C@H]2N1 | -16.85%
CC(C)c1cc(C(=O)NCC2CCCN(c3ncccn3)C2)n(C)n1 (stereo unspecified) | 135%
COc1cc(NC(=O)N(C)C(C2CC2)C2CC2)ncn1 | -1.888%
CNC(=O)[C@@H]1C[C@@H](N)CN1C(=O)CCSCc1ccc(F)cc1 | -13.45%
C1CC(CN2C[C@H]3CC[C@@H]2CN(Cc2nnc(C4CC4)o2)C3)C1 | 1.497%
Cc1nnsc1CN1C[C@@H]2CC[C@H](C1)N(Cc1c(C)noc1C)C2=O | 10.64%
O=C(c1cocn1)N1CCC2(CC1)CC(OCC1CC1)CO2 (stereo unspecified) | 7.124%
Cn1cc(C(=O)N2CCCCC2CCc2ccc(O)cc2)cn1 (stereo unspecified) | -2.601%
CCOCC1CN(S(=O)(=O)C2CC2)Cc2ncn(CC3CC3)c21 (stereo unspecified) | 93.99%
Cc1cnccc1-c1cnn(CCNC(=O)c2ccccn2)c1C1CC1.Cl | 221.9%
Cc1cc(S(=O)(=O)N2CCCN3CCCC3C2)ccc1F (stereo unspecified) | -4.296%
CS(=O)(=O)CCn1ccc(NCc2ccc(C#N)cc2)n1 | 4.656%
CN(CCc1ccccn1)c1cc(N2CCCCC2)ncn1 | -10.66%
CCN1Cc2c(C(=O)NCC3CC3)ncn2-c2ccccc2S1(=O)=O | 19.38%
CC(C)CC(NC(=O)CN(C)C(=O)c1ccco1)c1cccs1 (stereo unspecified) | 25.03%
CN1CCC(n2nc(CC3CC3)nc2-c2ccc(F)cc2Cl)CC1 | 106.3%

SMILES | Percent Effect
CCN1CC2(CCC1=O)CCN(C(=O)C(O)c1cccc(Cl)c1)CC2 (stereo unspecified) | -4.5%
CC(=O)N1Cc2nccn2CC(CNC(=O)c2cccnc2)C1.O=C(O)C(F)(F)F (stereo unspecified) | -4.633%
Cc1nccn1-c1ccc(C(C)NCc2cc[nH]n2)cc1 (stereo unspecified) | -2.741%
COCC(=O)N1CCC2(CC1)CC(N1CCOCC1)c1ccc(C)cc12 (stereo unspecified) | 6.475%
C[C@@H]1CN(CC(C)(C)N2CCCCC2)CC[C@@]1(O)C1CC1 | 22.77%
CNS(=O)(=O)c1cccc(C(C)NCc2cccc(OC)c2)c1 (stereo unspecified) | 4.426%
c1ccc(-c2cnc(CNC3CCCN(c4cccnn4)C3)o2)cc1 (stereo unspecified) | -8.343%
O=C(CCCc1cccs1)N1CCC(N2CCNC2=O)CC1 | 94.13%
O=C(O)C(F)(F)F.O=C(O)C(F)(F)F.c1cnn(CCCO[C@@H]2CC[C@H]3[C@H]2OCCN3CC2CCOCC2)c1 | 107.9%
CCCc1cc(=O)[nH]c(SCc2ccccn2)n1 | 119.2%
CC(=O)N1CCN(CCNS(=O)(=O)c2cccc(F)c2)CC1 | 146.4%
Fc1cccc(-n2ccc(CN3CCCCC3Cn3cncn3)n2)c1 (stereo unspecified) | -7.7%
CC(=O)NCC1CCN(Cc2nc(C3CC3)no2)CC1 | 21.76%
CS(=O)(=O)N1CC[C@]2(C[C@@H](Oc3ccccn3)CO2)C1.O=C(O)C(F)(F)F | -15.23%
O=C(c1ccnnc1)N1CC2(CCN(c3ncccn3)C2)C1 | -3.842%
Cc1cccc(CCC(=O)NCC2CCCN2c2cccnn2)c1 (stereo unspecified) | 7.373%
CC[C@H](C)[C@H](N)C(=O)Nc1nc(-c2cnc(N(C)CCO)nc2)cs1 | 103.7%
CCCn1ncc(CN2C[C@@H]3CCCN3C[C@H]2Cc2ccccc2)c1C | 112.1%
CCc1noc(C(C)N(C)Cc2cc(Br)ccc2OC)n1 (stereo unspecified) | 1.676%
O=C(O)c1ccccc1CN1CCC2(Cc3ccccc3CNC2=O)C1 (stereo unspecified) | 101.8%
CC(Cn1cccn1)NC(=O)NCCCN1CCc2ccccc2C1 (stereo unspecified) | -5.201%
O=C(c1ccc(C2CCCO2)s1)N1CCN(c2ccccc2F)CC1 (stereo unspecified) | 2.107%
Cc1cnn(CCCNC(=O)C2CCCCN2Cc2ccncc2)c1 (stereo unspecified) | -11.5%
CCN(CC)C(=O)Cc1csc(C(C)C)n1 | -7.822%
Cc1cc(CN2CCCn3nc(CCC(=O)O)cc3C2)ccc1F | -13.15%
Cc1ccc2cc(CN(C)Cc3ccccn3)c(=O)[nH]c2c1 | 3.618%

SMILES | Percent Effect
Cc1cccc(S(=O)(=O)NCc2cccc(CS(C)(=O)=O)c2)c1 | -26.55%
CN(C)C(=O)CCNC(=O)Nc1sc2ccccc2c1Cl | -12.49%
Cc1ccc2cnn(CCC(=O)NCc3c(C)nn(C)c3C)c2c1 | -12.76%
Cc1cnn(C2CCCN(C(=O)CCCNc3ncccn3)C2)c1 (stereo unspecified) | 0.4653%
Cn1ccnc1CN(CCCO)CC(F)(F)F | -6.784%
CN(C)c1ncc(NC(=O)N2CCC(CN3CCCC3)C2)cn1 (stereo unspecified) | 8.781%
Nc1cc2c(nn1)CCN(C(=O)Cc1ccc3c(c1)CCO3)C2 | 8.586%
c1cncc(CNC2CCc3ncnn3C2)c1 (stereo unspecified) | 100.1%
CNC(=O)C(C)(C)CNC(=O)Nc1cc(C)ccn1 | -2.642%
Cc1ccc(F)c2c1N(C(=O)c1ccc(S(C)(=O)=O)cc1)CCC2 | 11.45%
Cc1nnc2n1CCN(C(=O)C(OC1CCCC1)c1ccccc1)C2 (stereo unspecified) | 0.08716%
Cn1cc(CN2CCCC(c3nc(O)cc(-c4cccs4)n3)C2)cn1 (stereo unspecified) | 121.4%
O=C1NC[C@@]2(C(=O)O)CN(Cc3cccc(CN4CCOCC4)c3)C[C@@H]12 | -10.55%
Cn1cc(C(O)CNC(=O)c2ccc(F)cc2Cl)cn1 (stereo unspecified) | 121.3%
COc1cc2ccccc2cc1C(=O)N1CCCC(c2nncn2C)C1 (stereo unspecified) | 138.9%
O=C(O)C(F)(F)F.O=S(=O)(NCC1OCCc2cn(CC3CCOCC3)nc21)C1CC1 (stereo unspecified) | -11.9%
CC(=O)N1CCCC(c2ccc(CO)c(-c3c(C)noc3C)n2)C1 (stereo unspecified) | 98.56%
CC(C)COc1cncc(NCCc2nnc3ccccn23)n1 | 6.284%
CCCc1n[nH]c(C2CN(C(=O)CCn3ccccc3=O)CCO2)n1 (stereo unspecified) | 104.2%
Cc1nc(C)n(CC2CCCN2CC(=O)NCc2ccco2)n1 (stereo unspecified) | -10.96%
CCSc1ccc(C(=O)N2CCC3(CCC(=O)N(C)C3)CC2)s1 | 103.4%
CS(=O)(=O)N1CCO[C@@H]2CN(Cc3ccc(F)cc3)C[C@@H]2C1 | -1.129%
CC(C)CN1CCC2(C=C(C(=O)N(C)C)c3ccccc32)CC1.O=C(O)C(F)(F)F | 90.84%
